Results on 133 sequences are retold here after PubChem BioAssay AID1159506 (National Center for Advancing Translational Sciences (NCATS), 2015).

The full ranking holds about 59,000 sequences; the median of the read-out is about -0.00055, and the lowest 2% start at about -2. The full list was thinned out, with the lowest values kept by preference.

This test can be described thus: Identification of proteins required for the processing of the EWS-FLI1 nascent transcript.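 Note: robust z of luciferase light less the median z of siRNAs with the same seed.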 Particulars: TC32 Ewing sarcoma NR0B1-luc vs CMV-luc (EWS-FLI1 target promoter against control promoter), 48 h; screened at 20 nM (by protocol). The method, boiled down:
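Parallel TC32-NR0B1-luc and TC32-CMV-luc reverse transfections with 20 nM siRNA in RPMI-1640/10% FBS, luciferase measured 48 h later. Seed-adjusted z-scores from normalized, z-score-MAD transformed data; AllStars negative and siGL4 controls on each plate.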
UUUCUGAGGAGACAACUCU against ANKRD36B gave a seed-corrected z-score of 0.345. UUAACGUCCACCACCAGAG against TYMP gave a seed-corrected z-score of -0.582. On to AAAUGUACACCAUAUAAGC against ELOVL6, for which the seed-corrected z-score is -2.75. As for UAAAUCUGCUUAUCUCUUC against TFAM, the seed-corrected z-score was -0.445. UGUGGAUGCGGCGAUGUUC against ZNF574 showed a seed-corrected z-score of 0.836. The sequence UUUAAGAUAGGCGACACUG against LMOD3 returned a seed-corrected z-score of 0.0486. Sequence UCAAUGAGAGUGCACAUCC against COPA registered a seed-corrected z-score of -3.73. UUAUCUGCUUUAGAUUUGC against PYROXD1 registered a seed-corrected z-score of -0.293. The sequence UUCCAGCCCAUGAGAACCC against DKK2 came in with a seed-corrected z-score of 0.436. For the sequence UCUCUUUAAAGACUCCUCC against LPO, the seed-corrected z-score is 0.133. In the case of UGAGUUUCAGGUUCUCCGG against CAB39L it was -2.64; in that of UACGUAGAUUUGGAAUUCC against ACO1, 0.682; in that of UACAGUCAAAGCUCCGUUC against GFI1, 1.42. UUAGAUACAGGUAUGAACA against OR4C45 had a seed-corrected z-score of 0.478. Sequence AUCUAUUAUGGUUUCGAUC against BAZ1B had a seed-corrected z-score of -0.12. As to UAAACAAUACGUCAGUGCC against OR51T1, the seed-corrected z-score was -0.809. Regarding UCUGGGUUGAGGUCUACGA against LGALSL, the seed-corrected z-score is 1.22. For UGUAGAGAUGCGGUGGUCC against BIRC5, the seed-corrected z-score was -2.18.

UACAGUUCAUCAAUCGUCA against APOA1BP showed a seed-corrected z-score of 0.829. UUCGUGAACAGACAGAACU against OAS2 gave a seed-corrected z-score of -0.385.

Consider UUUGUUCCAAGGCAUUCAC against CCDC129, for which the seed-corrected z-score is 1.07. In the case of UCGAUUAAAACCGCGAUCG against PPP2R1B it was -0.365. On to UGUUGUCAAAACCACUGCC against CTBP1, for which the seed-corrected z-score was -1.98.

As for UGGCGCUUGAUUGGAACUC against UNC5B-AS1, the seed-corrected z-score is -0.56. For the sequence UGAGUUACAGGGACCGAAG against LINC00944, the seed-corrected z-score amounted to -0.148. UGGGAUAUCACCAACGACG against CCDC168 showed a seed-corrected z-score of -0.371. UAAUGUCUAAGGAAGAUUU against ZBTB8A showed a seed-corrected z-score of 0.693. Under UAUCUUGAGAGGUGCCUCC against THRAP3 stands 1. In turn, UUUCCGUACAUUGUGGUCC against ATP13A5 yielded a seed-corrected z-score of 0.276. In turn, UUUGUUCCUUUUCGAGUUC against CCDC127 gave a seed-corrected z-score of 2.99. UUUGGUCCAAAUUCACUCC against C2orf76 registered a seed-corrected z-score of -2.66.

In turn, AACGUAGAAAAGCAUAUCG against DENND5B showed a seed-corrected z-score of -0.0535.

UGAAGGAAGAAUCGUCGCC against PTHLH showed a seed-corrected z-score of -0.782.

For the sequence UUUGUAAUCAUACGGACAG against ZFAND5, the seed-corrected z-score is 0.868. With AUCACGUUUAUGUCCAUUG against BMPER, the seed-corrected z-score stood at -0.464.

Consider UGAUAUAUGAAUUGGAGUC against CDKN3, for which the seed-corrected z-score amounted to -0.146. As to UAUAUGUCUUGAUUAUCCU against NMS, the seed-corrected z-score was 0.309.

UUUCCUGUAAAUCCCACAG against TSSC1 yielded a seed-corrected z-score of 0.399. UGUGCCUUUCUGACGAUGG against SBK2: the seed-corrected z-score was 0.535. With AUUUCCUUGAUUGUCAUCC against SERPINB7, the seed-corrected z-score was -2.22. Sequence UCAGCAGAUCUUGACAGUC against LYZL6 registered a seed-corrected z-score of 0.253. In the case of UUCCUUAGCAGGUAUCGCG against PDZD7, the seed-corrected z-score is 0.373. In turn, UAGUCAACAAUGUCACAUC against ELOVL7 returned a seed-corrected z-score of -0.576. UUCUUUUCCACCUCCAUAG against HDGF had a seed-corrected z-score of -12.4. As for UUCGAACUAAGGCACGAGC against ABCB5, the seed-corrected z-score is -0.392. UUGUCUUUUACUUCCAUCC against CLEC7A: the seed-corrected z-score is -1.06. Under UUUGGGUCCUCGAUCACCC against COL8A1 stands -1.06. In turn, UCCAUGUCAUGUAAAUUUC against MR1 returned a seed-corrected z-score of -0.441. With UUGACUAUAAGUGCGUCUC against KMT2E, the seed-corrected z-score is -2.36. Turning to UAUCUUCUCACUAACACUC against PEX12, the seed-corrected z-score amounted to 0.599. UGCUCUCUCAGAAUCUCGC against SPA17 registered a seed-corrected z-score of -0.647. Consider UGUGCAACUGGUCUUGUGC against BBS4, for which the seed-corrected z-score is 0.33. UGAAGUUCAGGUUCGUAAC against TBPL1 showed a seed-corrected z-score of -2.64. On to AGCUUUUCCAAAACCGUGC against NGDN, for which the seed-corrected z-score stood at 2.14.

AUAGAAUCGAUGGAAGUCC against CAMK2A gave a seed-corrected z-score of 0.247.

In the case of UUGGUGAAUAAAUAUCAUC against ZBTB25, the seed-corrected z-score is 0.411. As for UGGAGUAUGAGUCCCAUUC against MTPAP, the seed-corrected z-score was -15.6. Consider ACAAUGGAAAGCACCUUCC against RINL, for which the seed-corrected z-score was 0.198. Take AAAGUUUCACUCUUUCUGG against TPT1P8: the seed-corrected z-score was -0.645.

AACGGUAUUGAUGACAGCC against TMLHE: the seed-corrected z-score is -0.307. As for UCUGUUGUUAGCACACGUC against NID1, the seed-corrected z-score stood at -0.891. On to UUCUGGUAGAUGUGACUGC against ZNF83, for which the seed-corrected z-score was -0.405. For UAUAGUAAUCAGCUAGUGG against MED6, the seed-corrected z-score was -3.7. UGGGAUUUUAAAACGGCGG against DPP9: the seed-corrected z-score is 0.0729. In the case of UAAGGCUCCAGCAUAACAG against MIR924HG it was 0.428; in that of AAAGUUGGAAUACCGAGGU against C15orf61, 0.00537.

As to AAACGUUUGGAGCCUCUUG against NOXO1, the seed-corrected z-score was -2.35. AUAGGGAACAGGAUAGCCC against C1orf74 registered a seed-corrected z-score of 1.41. Sequence UAGAUCUUUCCUCUGGUGG against FAM132B returned a seed-corrected z-score of -0.705. Sequence UGAACCGAGACUGUGGCAC against SERF1B came in with a seed-corrected z-score of -0.313.

As for UCCUUCUUGAGCAGGUUCU against SOX14, the seed-corrected z-score was -0.364.

In the case of AUUGUUGUCCAUAAUAGGC against IKZF2, the seed-corrected z-score was -0.0322. For the sequence UGACUAUUAAGAUAUGAAG against ZNF121, the seed-corrected z-score is -2.14. On to UUCUUUACAACUAUCCGAG against FBXO5, for which the seed-corrected z-score was determined as 2.48. Take UUGCCUAUCAGUAGCAGUU against RAB3D: the seed-corrected z-score is -2.07.

Regarding UGAUUGGAAAGCUUGUUCU against ME3, the seed-corrected z-score turned out to be 0.0737. Turning to UCGCUGAUGAGGAUCUUCC against KCNA10, the seed-corrected z-score is -0.144. For UAUACAAUGAGGCAGCUGA against ISCA1P1, the seed-corrected z-score came out at 0.235. Sequence UCUGGUGGGACUGGUGUUG against ZNF574 displayed a seed-corrected z-score of -3.85. For UUUCUGAUCAUCUUGGUCC against SAFB, the seed-corrected z-score is -0.16.

As for UUCUGGAUCCCAAAUAGUG against ARHGAP19, the seed-corrected z-score amounted to 0.0206. Under UGCAGGUUCAGCUUGUCUG against LGALS2 stands -2.58; under UUUCCGAUGAUGGUAACCA against OR7C2, 0.217. The sequence UGUCUGUUGAUGGCCAAGC against AMELX displayed a seed-corrected z-score of 0.157. Sequence UAAGUUGCAUGCCUGGUCA against RIMKLA yielded a seed-corrected z-score of -3.91. In the case of UCCCAUACCAUCCACAGUG against SGCZ it was 0.248; in that of AAUCUUUGGAGUACGCUGG against B2M, -0.0765. For the sequence UUUCUGGUGACCCUUUUUC against TSG101, the seed-corrected z-score was -0.683. Under UCACAGAGCAGAUGGGUUC against PTPN7 stands -0.424.

Turning to UUUCUGAUCAGGUCCAUGA against SLC1A6, the seed-corrected z-score came out at -0.114. Take “UUUAGAGGCAGGGAGAAGC against MT1XP1”: the seed-corrected z-score was -2.16. As to AUGGAUCCAAUUUGAGUUU against NR2F2-AS1, the seed-corrected z-score turned out to be 1.74. The sequence UCAUUGUCCGAUGCCUUGG against SLCO1B3 showed a seed-corrected z-score of -0.953. The sequence UUUCAGAGCCUUUCCCUGC against LTA showed a seed-corrected z-score of -0.389.

In turn, UAGAAGAUAGGUGAAGUGA against DNAJC22 gave a seed-corrected z-score of 0.192. As to UUACAUUCUGAGCCCAUCC against HTR7, the seed-corrected z-score was -0.311.

AACUGUCUUGUUGCUCUUG against NFKBID yielded a seed-corrected z-score of -0.0314. Turning to UUUGUUGCAGAAUACAUAG against CTH, the seed-corrected z-score was -13.9. Sequence AAAGUUUAAGCAACCGUCG against RPS23P8 returned a seed-corrected z-score of 1.69. Sequence AAUUGUCCAACAUCAACGA against METTL2A returned a seed-corrected z-score of -1.52. ACUUGGAAAUCUCUUUUCG against FAM117A yielded a seed-corrected z-score of 0.27. In turn, AUACUGUAGACGUACCUCU against F2R had a seed-corrected z-score of -0.762. In the case of UAUUUCCAUCGGAUGAUGC against GJD3, the seed-corrected z-score was -0.0376. Under UUAAAUUCUUGGAAGUAGA against SCNN1B stands 0.779; under AUAGCUUCCACUUUAGCGG against KDM5A, -3.29; under AAGCUGAUAAUAGGCUUUC against DNAJA3, -0.565. UCACUGUCAAUCAUGCGCU against CACNG1 yielded a seed-corrected z-score of -1.04.

In turn, UACCUGAAAACCUAGUUUC against TBPL1 gave a seed-corrected z-score of -0.106. For the sequence UCAAUUAUUCCUCUCCGUC against HEY1, the seed-corrected z-score was -0.248.

AAAUAUAUAGGGCAUCCAG against PLEKHM1P1: the seed-corrected z-score was 0.174. UUACUGACAGUAUUUCACU against C10orf67: the seed-corrected z-score was -0.0381. With UAAAGAUCAAUUCGCUUUG against GLRB, the seed-corrected z-score turned out to be -0.775. With AAUCUUCAAACAGCCGCUC against CHRNA3, the seed-corrected z-score is -2.52. For the sequence AAAACUAUUGGUUUCUUCC against GCOM1, the seed-corrected z-score was -0.0313. Under UCGGUAAUCCGGGUGAAGC against FGF14-AS2 stands -0.163; under AAGUUGUCAAACAAGCCCU against CHTF18, -3.

In turn, UGUUGAGUAAGGAGGGACC against HSPB8 gave a seed-corrected z-score of -0.073. Consider AAAGGGACGCUCAACCACC against HIST1H4K, for which the seed-corrected z-score was -1.31.

UGCCCAAAUAGAAUUCUGU against RPL35A: the seed-corrected z-score was -0.216.

UUAUUGUCAAGUUCUGAUG against EFCAB14 displayed a seed-corrected z-score of 0.0178. Turning to UUUCAAUUUAGUUUGAUGA against LOC728147, the seed-corrected z-score was 0.0773. The sequence UUGGGUAGUAGCAUAGCCU against SYNC came in with a seed-corrected z-score of -2.19. Regarding ACCAUUGUCAUUGCCUUGC against 1-Mar, the seed-corrected z-score was -1.24.

As for AAUGUACAAGUGGUCAUUC against MAGED2, the seed-corrected z-score is -2.83. For the sequence UGCAUGAAUAGAGUCGGCG against RAB22A, the seed-corrected z-score is -0.347. CAGAUUCUGACGCUUUGUG against LIMD1-AS1 showed a seed-corrected z-score of -1.25. In the case of UACAUCCUCAUUAUAGGUU against ZNRF2 it was -0.243.

In the case of UGAUCUUGAACUGCACCAC against SUMO3, the seed-corrected z-score is -0.708. For the sequence AAAGUCAGCACUUCGAUCC against MCTP1, the seed-corrected z-score is -2.38. In turn, GAUUUCUUCAGGUGCUCCU against PDLIM7 gave a seed-corrected z-score of -0.372. As to UCAGGGUAUUUGGUGAGGG against KCTD1, the seed-corrected z-score is -0.632. Take UACUAUGUCUUCAAGAUCC against CD99L2: the seed-corrected z-score was 0.481. In the case of UCAGGUAUCUGAGAAUCUC against APOBEC3B it was -0.83.
